Bioassay records: PubChem BioAssay, National Center for Advancing Translational Sciences (NCATS)
This is a sample that favours compounds with a hit; in the whole collection about 7.3% have one here.
HCMV inh: blocks human cytomegalovirus replication; activity change, negative = inhibition, % at 57.5 µM; HFF cells, HCMV-luciferase reporter, 72 h; hits give low values; actives 4.5% (n = 410,000); in the data active = activity change below about -60%; inconclusive = no clear call, values can overlap the other calls; inactive = above about -39%
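Screen run at 2 compound doses on HFFs infected with reporter HCMV, MOI 1 PFU/cell. Luciferase activity from cell lysates at 72 h post infection gave inhibition relative to buffer-only and Salinomycin wells.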
Vaccinia Venus: vaccinia inhibition (Venus reporter); actives 0.46% (n = 330,000); Potency, µM (highest dose often 36.5 µM), inactives show at the highest dose activity change, negative = inhibition, usual class: inhibitors; Vaccinia virus Venus reporter expression, fluorescence; AID 720580; calls by dose curve; tested in A549 cells; note: potency is the fitted concentration of half-maximal effect; nearly all actives have a fitted effect of over 30% in size
VACV mCherry inh: inhibitors of vaccinia virus infection (mCherry reporter signal). Vaccinia virus mCherry reporter infection, fluorescence. Potency, µM (series often up to 36.5 µM), for inactives: top-dose activity change, negative = inhibition, actives largely listed as inhibitors. actives 0.63% (n = 310,000). AID 720579; calls by dose curve; tested in A549 cells; note: potency is the fitted concentration of half-maximal effect; nearly all actives have a fitted effect of over 35% in size
HCV inh: blocks hepatitis C virus; actives 3.4% (n = 340,000); AID 651820; Huh7.5.1 HCVcc-Cre infection, luciferase reporter, 44 h; Potency, µM (doses to about 41.8 µM), without a hit: at the top dose activity change, negative = inhibition, most hits filed as inhibitors; active = well fitted inhibition curve with a large enough effect; inconclusive = small, poorly fitted or top-dose-only effect, or another doubt; inactive = no such curve, though single readings can be large or run the other way; note: potency is the fitted concentration of half-maximal effect
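Cells seeded at 1,000/well and cultured 4 h, then compounds added followed by HCVcc-Cre virus (~0.5 moi). After 44 h further culture, luciferase substrate was added, plates held 15 min at room temperature, and luminescence read for 15 sec.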
FMDV antiviral: blocks foot and mouth disease virus; FMDV antiviral cell-based qHTS; Potency, µM (titrated, usually from 57.9 µM), inactives show top-dose activity change, negative = inhibition, actives largely listed as inhibitors; actives 1.2% (n = 410,000); AID 1159524; calls by dose curve; tested in HEK293T cells; note: read-out not given here; potency is the fitted concentration of half-maximal effect; nearly all actives have a fitted effect of over 45% in size
* hit, by the source's call. % is set by controls: 0 for no effect and ±100 for the full control effect.

How did COc1ccc(CCNC(=O)C(=O)c2c(C)n(C)c3ccccc23)cc1OC do in these assays?
HCMV inh: 0; HCV inh: -6%; FMDV antiviral: -6%

What do the screens show for `Cc1ccc(Cn2ccn(CC(=O)Nc3ccccc3C(F)(F)F)c(=O)c2=O)cc1`?
HCMV inh: -26; Vaccinia Venus: -3%; VACV mCherry inh: -8%; FMDV antiviral: 0%

Results for C/C(=N\NC(=O)c1ccc(Cl)c(Cl)c1)c1ccc(Br)s1 ?
HCMV inh: -83*; Vaccinia Venus: -13%; VACV mCherry inh: -20%; HCV inh: inconclusive; FMDV antiviral: -12%

What do the screens show for `CN(C)CC(CCCCC(CN(C)C)C(=O)c1ccccc1)C(=O)c1ccccc1` (stereo unspecified)?
HCMV inh: inconclusive; HCV inh: 8.9µM*; FMDV antiviral: inconclusive

How did CCOc1ccc(S(=O)(=O)c2c(C(=O)c3ccc(C)cc3)cnc3cc4c(cc23)OCCO4)cc1 do in these assays?
HCMV inh: -62*; Vaccinia Venus: -14%; VACV mCherry inh: -13%; HCV inh: -13%; FMDV antiviral: 10%

What do the screens show for `CCCC1OC2C[C@@H]3[C@H]4CCC5=CC(=O)C=C[C@]5(C)[C@H]4C(O)C[C@]3(C)[C@]2(C(=O)CO)O1` (stereo partly specified)?
Vaccinia Venus: -28%; VACV mCherry inh: -26%

Results for NC[C@@H]1CC[C@@H](N)[C@@H](O[C@H]2[C@H](O)[C@@H](O[C@H]3O[C@H](CO)[C@@H](O)[C@H](N)[C@H]3O)[C@H](N)C[C@@H]2N)O1 ?
Vaccinia Venus: -8%; VACV mCherry inh: -5%; FMDV antiviral: 2%

Results for Cc1noc(C)c1-c1cncnc1NCc1cccnc1 ?
FMDV antiviral: -15%

What do the screens show for `O=C(Nc1ccc(Cl)cc1)c1csc(C(O)c2cccc(OC(F)(F)F)c2)n1` (stereo unspecified)?
HCMV inh: -36

Results for O=Cc1c(Cl)nc2ccccn2c1=O ?
HCMV inh: 77; Vaccinia Venus: -13%; VACV mCherry inh: -24%; HCV inh: 10µM*; FMDV antiviral: -19%

How did COc1cc2c(c(OC)c1OC)C(c1ccc3c(c1)OCO3)CC(=O)O2 (stereo unspecified) do in these assays?
HCMV inh: -8; Vaccinia Venus: -5%; VACV mCherry inh: inactive; HCV inh: -1%; FMDV antiviral: -10%

Results for CCOC(=O)c1[nH]c(C)c(C(=O)Nc2cc(Cl)ccc2C)c1C ?
HCMV inh: -23; HCV inh: 1.3µM*; FMDV antiviral: 7%

Results for O=C(NCCc1ccc([N+](=O)[O-])cc1)c1ccccc1 ?
HCMV inh: 42; HCV inh: -8%; FMDV antiviral: 3%

Results for Cc1ccc(-c2nnnn2-c2ccc(C)cc2)cc1 ?
HCMV inh: 12; Vaccinia Venus: -2%; VACV mCherry inh: inactive; HCV inh: 2%; FMDV antiviral: -10%

Results for COc1ccccc1N1CCN(C(=O)Cn2cnc3onc(-c4ccc(F)cc4)c3c2=O)CC1 ?
HCMV inh: -14; Vaccinia Venus: 5%; VACV mCherry inh: 1%; FMDV antiviral: -10%

What do the screens show for `CC(=O)c1ccccc1OCC(O)CN1CCN(CCN2C(=O)c3cccc4cccc(c34)C2=O)CC1` (stereo unspecified)?
HCMV inh: -65*; Vaccinia Venus: inconclusive; VACV mCherry inh: -21%; HCV inh: 10µM*; FMDV antiviral: 28µM*

What do the screens show for `CCn1c(SCC(=O)Nc2cccc(C)c2)nc2ccccc2c1=O`?
HCMV inh: -32; Vaccinia Venus: -2%; VACV mCherry inh: 5%; HCV inh: inconclusive; FMDV antiviral: -6%

What do the screens show for `CN1CCC(Oc2ccccc2Sc2ccccc2)CC1`?
HCMV inh: -77*; Vaccinia Venus: inconclusive; VACV mCherry inh: inconclusive; HCV inh: inconclusive; FMDV antiviral: inconclusive

Results for O=Cc1ccc2[nH]ccc2c1 ?
Vaccinia Venus: -5%; VACV mCherry inh: -15%

Results for CC(C)Oc1ccc(CNC(=O)CCn2c(=O)c3cccn3c3ccc(F)cc32)cc1 ?
HCMV inh: -12; Vaccinia Venus: 7%; VACV mCherry inh: 5%; FMDV antiviral: -11%

What do the screens show for `Cc1cccc(Cn2cc(/C=C/[N+](=O)[O-])c3ccccc32)c1`?
HCMV inh: -99*; HCV inh: inconclusive; FMDV antiviral: inconclusive

How did Cc1ccc(-c2nnn3c2nc(NCC(C)c2ccccc2)c2ccccc23)cc1 (stereo unspecified) do in these assays?
HCMV inh: inconclusive; Vaccinia Venus: -16%; VACV mCherry inh: -26%; FMDV antiviral: 25%

Results for Cc1ccc(CN2C(=O)c3ccccc3Sc3ccc(C(=O)NCc4ccco4)cc32)cc1 ?
HCMV inh: -66*; Vaccinia Venus: -7%; VACV mCherry inh: -15%; FMDV antiviral: 6%

Results for Cc1ccc(C(C)NC(=S)NCc2ccc(F)cc2)cc1C (stereo unspecified) ?
HCMV inh: -82*; HCV inh: inconclusive; FMDV antiviral: 2%

What do the screens show for `CC(=O)c1c2c(cc3c(N(C)C)cccc13)CC(CO)(CO)C2`?
HCMV inh: -17

Results for CC(=O)c1ccc(N2CCN(S(=O)(=O)c3cc(-c4cc(C)no4)ccc3C(C)C)CC2)cc1 ?
HCMV inh: inconclusive; HCV inh: -25%; FMDV antiviral: -18%

What do the screens show for `Nc1nnc(CCCCc2cccs2)o1`?
HCMV inh: -32; Vaccinia Venus: 10µM*; VACV mCherry inh: inactive; HCV inh: -4%; FMDV antiviral: -1%

What do the screens show for `Cn1nnc2c(NCCc3ccccc3)ncnc21`?
HCMV inh: -35; Vaccinia Venus: 5%; VACV mCherry inh: -6%; FMDV antiviral: 3%

What do the screens show for `Fc1ccc(Nc2ncnc3ccc(-c4ccoc4)cc23)cc1`?
FMDV antiviral: -29%

Results for Cn1cc(CN2CCCC(C(=O)Nc3cccc(-c4cc5ccccc5[nH]4)c3)C2)cn1 (stereo unspecified) ?
HCMV inh: -22; Vaccinia Venus: inconclusive; VACV mCherry inh: inconclusive; HCV inh: 7.1µM*; FMDV antiviral: inconclusive

What do the screens show for `CCCCC(=O)NC(c1ccc(N(C)C)cc1)c1ccc2cccnc2c1O` (stereo unspecified)?
HCMV inh: -102*; Vaccinia Venus: -27%; VACV mCherry inh: 1.3µM*; HCV inh: 4µM*; FMDV antiviral: 10%
